High-throughput results deposited in PubChem BioAssay by National Center for Advancing Translational Sciences (NCATS).
AmpC inh detg = AmpC beta-lactamase inhibition with detergent present | P00811 | AmpC hydrolysis of nitrocefin, absorbance 480 nm, 0.01% Triton | Potency, µM (top dose mostly 114 µM), for inactives: top-dose activity change, negative = inhibition, actives largely listed as inhibitors | actives 0.041% (n = 370,000) | AID 485294;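 further: 0% = no-compound wells and -100% = no-enzyme wells; nearly all actives have a fitted effect of over 25% in size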
Target sequence (P00811 whole entry, looked up): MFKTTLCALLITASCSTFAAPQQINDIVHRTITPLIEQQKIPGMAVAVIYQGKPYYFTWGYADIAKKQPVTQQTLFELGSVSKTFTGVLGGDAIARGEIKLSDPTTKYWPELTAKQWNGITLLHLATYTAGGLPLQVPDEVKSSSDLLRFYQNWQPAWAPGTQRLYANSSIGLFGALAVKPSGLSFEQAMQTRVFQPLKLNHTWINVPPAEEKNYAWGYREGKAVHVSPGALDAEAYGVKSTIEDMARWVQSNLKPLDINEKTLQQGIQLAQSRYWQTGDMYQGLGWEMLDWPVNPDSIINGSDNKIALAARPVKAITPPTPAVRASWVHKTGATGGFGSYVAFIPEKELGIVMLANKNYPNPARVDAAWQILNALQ
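20 mM phosphate pH 7.0 + 0.01% (detergent screen) or 0.0001% Triton X-100; 5.3 nM AmpC reagent; cpd preinc 15 min RT; nitrocefin (800 uM stock) to start; A480 q20 s × 4 min; Activity was normalised to no-enzyme and no-compound control wells.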
SARS PLpro yeast = SARS-CoV PLP inhibition in yeast; Potency, µM (top dose mostly 32.9 µM), without a hit: at the top dose activity, positive = growth rescue, usual class: activators; actives 0.19% (n = 330,000); AID 485353; S. cerevisiae expressing SARS-CoV PLpro, growth rescue; calls by dose curve; further: 0% is about no effect; nearly all actives have a fitted effect of over 55% in size
AmpC inh no detg = inhibitors of E. coli AmpC beta-lactamase without detergent; P00811; AmpC nitrocefin hydrolysis, absorbance 480 nm, 0.0001% Triton; Potency, µM (series often up to 57.1 µM), without a hit: at the top dose activity change, negative = inhibition, usual class: inhibitors; actives 0.52% (n = 330,000); AID 485341;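 further: plate controls were no compound for no effect and no enzyme for full effect; nearly all actives have a fitted effect of over 20% in size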
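20 mM phosphate pH 7.0 + 0.01% (detergent screen) or 0.0001% Triton X-100; 5.3 nM AmpC reagent; cpd preinc 15 min RT; nitrocefin (800 uM stock) to start; A480 q20 s × 4 min; Activity was normalised to no-enzyme and no-compound control wells.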
FBPA Giardia inh = blocks Giardia fructose-bisphosphate aldolase activity; Potency, µM (titrated, usually from 59.6 µM), for inactives: at the top dose activity, negative = inhibition, most hits filed as inhibitors; actives 0.71% (n = 290,000); AID 2451; A8B2U2; purified Giardia FBPA; further: on the % scale 0 is the no-effect control and ±100 the full control effect; nearly all actives have a fitted effect of over 55% in size
Target sequence (A8B2U2 whole entry, looked up): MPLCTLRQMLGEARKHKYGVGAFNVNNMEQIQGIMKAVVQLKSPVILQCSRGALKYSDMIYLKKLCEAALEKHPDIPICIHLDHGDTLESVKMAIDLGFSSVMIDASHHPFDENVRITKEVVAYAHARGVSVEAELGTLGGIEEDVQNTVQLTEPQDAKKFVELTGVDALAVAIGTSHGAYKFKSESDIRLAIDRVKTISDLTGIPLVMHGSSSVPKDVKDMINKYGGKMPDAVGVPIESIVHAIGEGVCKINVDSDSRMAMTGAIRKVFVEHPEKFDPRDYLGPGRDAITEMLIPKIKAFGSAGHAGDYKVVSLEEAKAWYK
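40 nM FBPA preincubated 10 min at RT with compound (up to 57.5 uM final), then substrate plus GAPDH/TPI/NAD/arsenate coupling and diaphorase/resazurin added. Fluorescence read after 20 min at RT, 525/598 nm.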
NS1 function inh = blocks influenza NS1 protein function; Potency, µM (highest dose often 46.1 µM), for inactives: at the highest dose activity, positive = more growth; actives 0.4% (n = 270,000); calls by dose curve; further: actives are rising curves; nearly all actives have a fitted effect of over 50% in size
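S. cerevisiae expressing influenza A NS1, grown in glucose, washed, then diluted 1:100 into pH 6.0 -URA galactose medium with 23 nl compound. Growth recovery read as OD600; NS1-free strain serves as control.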
Active calls of the source: *; ? = inconclusive; . = no result shown. Sampled rows, rich in hits. Any-hit rate of the full collection: about 1.4%. Unless noted, the call rests on the fitted dose curve; in most records, active means well fitted curve in the direction sought with a large enough effect; inconclusive means small, poorly fitted or top-dose-only effect, or another doubt; inactive means no such curve, though single readings can be large; an effect the other way counts as inactive or inconclusive. Potency means the concentration at half of the fitted maximal effect.

SMILES	AmpC inh detg	SARS PLpro yeast	AmpC inh no detg	FBPA Giardia inh	NS1 function inh
C/C(=N\NC(=O)c1ccccc1O)c1cccc(NC(=O)c2ccccc2)c1	-14.3%	-1.0%	-56.2%	-4.2%	-33.4%
Cc1cc(C)c(NC(=O)C[C@H](CC(=O)O)c2cccc3ccccc23)c(C(=O)N2CCC3(CCCC3)CC2)c1	.	.	.	17.9%	10µM*
Cc1[nH][nH]c(=O)c1C(c1ccc(-c2ccc(Cl)c(C(=O)O)c2)o1)c1c(C)[nH][nH]c1=O	0.1%	0.7%	-8.2%	7.06µM*	3.2%
CC(=O)c1cccc(NC(=O)c2ccc(-c3ccccc3[N+](=O)[O-])o2)c1	-9.8%	3.0%	-51.1%	9.98µM*	19.0%
CCOC(=O)CN1CC23C=CC(O2)C(C(=O)Nc2ccc(C(C)=O)cc2)C3C1=O (stereo not given)	?	7.4%	1.12µM*	2.8%	-15.6%
Cc1cc(C(=O)OCC(=O)NC2CCCC2)c2ccccc2n1	-7.8%	1.9%	-21.8%	.	.
O=[N+]([O-])c1ccccc1-c1ccc(C(=S)N2CCCC2)o1	-14.2%	0.1%	-2.4%	15.8µM*	.
CN(C)c1ccc(/C=C/C(=O)c2ccc3c(c2)OCO3)cc1	-1.4%	4.0%	-36.1%	.	.
Nc1nnnn1CC(=O)N/N=C/c1cccs1	-2.8%	-0.4%	-6.2%	-0.2%	-1.4%
CCOc1ccc(C(=O)c2ccc(O)c(O)c2O)cc1	.	.	.	15.8µM*	.
CCOC(=S)SCC(=O)Nc1nc(C)c(C)s1	-1.5%	-3.5%	10µM*	-11.8%	-42.2%
Cc1ccn2cc(CCNC(=O)Cc3cccs3)nc2c1	7.1%	0.3%	-7.1%	-3.1%	4.0%
Cc1ccc(C(=O)N2CCCN(c3nc4cc5c(cc4cc3C#N)OCO5)CC2)cc1	-3.1%	-8.3%	27.6%	-16.8%	-13.0%
O=C(CNc1ccccc1)N/N=C/c1cc([N+](=O)[O-])ccc1N1CCCC1	-0.3%	?	7.94µM*	-2.2%	5.9%
COCCNc1nc2nonc2nc1NC(C)c1ccccc1Cl (stereo not given)	5.1%	0.3%	-37.9%	-3.3%	-1.0%
CCOCCCNC(=O)c1cc(C)nn1-c1ccccc1	?	5.9%	3.16µM*	0.1%	-7.3%
O=S(=O)(c1ccccc1)N1N=C(c2ccc(O)cc2)CC1c1ccco1 (stereo not given)	0.5%	.	14.1µM*	.	3.2%
Cc1ccc(NC2=CC(=O)CC(C)(C)C2)cc1C	-11.3%	5.8%	-20.0%	-3.0%	-1.3%
O=C(Nc1cc(Sc2ccccn2)cc([N+](=O)[O-])c1)c1ccc(Cl)cc1	-2.5%	6.8%	31.6µM*	-14.7%	3.7%
O=C(N/N=C/c1ccoc1)c1cc(Br)ccc1O	-8.5%	11.2%	7.94µM*	-28.9%	-24.1%
CCCn1nnc(NC(=O)c2ccc([N+](=O)[O-])cc2Cl)n1	5.8%	-0.9%	-6.7%	-0.1%	0.5%
COc1cc(SC)ccc1C(=O)N1CC(C)OC(C)C1 (stereo not given)	4.9%	-0.2%	-0.6%	-2.3%	-3.4%
Cc1nn(-c2ccccc2)c(C)c1/C=N/NC(=O)CSc1nnc(SCc2cccc3ccccc23)s1	2.0%	5.9%	2.24µM*	1.6%	24.1%
Cn1c(=O)c2c(-c3ccccc3)n3c(c2n(C)c1=O)C(c1cccc([N+](=O)[O-])c1)Nc1ccccc1-3 (stereo not given)	29.3%	.	.	.	.
Cc1cc(=O)[nH]c(SCC(=O)NCC2CCCO2)n1 (stereo not given)	-1.7%	-0.2%	-1.0%	-3.4%	4.7%
SMILES	AmpC inh detg	SARS PLpro yeast	AmpC inh no detg	FBPA Giardia inh	NS1 function inh
CC(C)=CCC1=C(O)c2ccccc2C(=O)C1=O	.	.	.	1.12µM*	.
CC(=O)c1ccc(NC(=O)CSc2ccsc2[N+](=O)[O-])cc1	-18.8%	3.0%	4.47µM*	0.1%	.
CCN(c1ccccc1)S(=O)(=O)c1cc(NC(=O)Nc2ccccc2C#N)ccc1Cl	?	9.5%	8.91µM*	1.5%	3.9%
CCOC(=O)CSc1n[nH]c(NC(=O)c2ccc(F)cc2)n1	-4.5%	-7.1%	23.7%	6.3%	-10.3%
CCC(=O)Nc1nnc(-c2ccc(Cl)s2)o1	-0.5%	5.5%	-27.6%	-23.8%	.
COc1ccc(/C=N/n2c(-c3n[nH]c4c3CCC4)n[nH]c2=S)cc1OC	?	1.6%	-12.0%	-9.4%	?
O=C1CC(c2ccccc2)Cc2[nH]c(=O)c(-c3nc(-c4ccc(Cl)c(Cl)c4)cs3)cc21 (stereo not given)	5.3%	.	.	.	.
Cn1cc(S(=O)(=O)c2ccccc2)n(C)c1=O	0.9%	-0.1%	-20.0%	-0.3%	5.4%
COc1cccc(/C=N/NC(=O)c2cc(-c3cccn3C)n[nH]2)c1	-13.6%	-1.2%	12.6µM*	-3.4%	15.8%
COc1ccc(Cl)cc1/C=N/NC(=O)c1c(-c2ccccc2)noc1C	-14.4%	1.4%	-30.6%	.	-18.1%
CC(=O)c1ccc(NC(=O)C2CCN(S(=O)(=O)c3cccc4cccnc34)CC2)cc1	?	-5.4%	-22.5%	2.7%	-51.0%
COC(=O)c1cccc(-c2ccc(C(c3c(C)[nH][nH]c3=O)c3c(C)[nH][nH]c3=O)o2)c1	0.2%	2.2%	-47.4%	14.1µM*	.
O=C1NC(=O)N(c2ccccc2)C(=O)/C1=C/C=C/c1ccco1	7.0%	-1.1%	-36.3%	-13.4%	2.8%
COc1cccc(CN2CCN(C(=O)c3cccc(F)c3)CC2)c1	.	.	.	.	0.0%
Cc1ccc(C(=O)NC(=S)Nc2c(C)ccc3nsnc23)cc1	?	12.6µM*	-37.7%	?	16.5%
O=C(N/N=C/c1ccc(O)cc1O)c1ccc(CN2C(=O)c3cccc4cccc2c34)cc1	0.9%	5.8%	7.08µM*	-12.2%	2.6%
Clc1ccc(-n2cnnn2)cc1	3.5%	0.2%	-10.6%	6.0%	11.9%
COc1cc2c(cc1NC(=O)CSc1nc3ccccc3[nH]1)oc1ccccc12	-1.5%	-19.6%	7.94µM*	.	10.0%
O=C(NC1CCCCC1)C(=O)c1c(-c2ccccc2)[nH]c2ccccc12	-10.3%	19.0%	12.6µM*	-4.7%	27.1%
COC(=O)c1cnn(-c2ccccc2)c1/C=N/NC(=S)Nc1ccc(Cl)cc1	7.2%	-1.6%	-19.6%	-5.1%	4.3%
Cc1ccn2c(=O)nc(SCC(=O)NCCc3ccccc3)nc2c1	?	1.9%	31.6µM*	.	.
O=C1NC[C@H](c2ccccc2)N(CC2CCCCC2)C1=O	-7.9%	1.2%	-8.8%	-2.4%	-1.4%
COc1ccc(COc2ccsc2C(=O)Nc2ccc(Cl)cc2)cc1	-0.2%	-4.9%	0.355µM*	1.3%	3.3%
CCCCn1c(SCC(=O)Nc2cc(C)on2)nnc1-c1cccs1	-5.6%	1.8%	-11.4%	8.4%	0.1%
O=C1CSC(c2cccnc2)N1Cc1ccc(Cl)cc1Cl (stereo not given)	?	-1.6%	-14.5%	2.8%	3.7%
Cc1ccc(C)c(NS(=O)(=O)c2ccc3c(c2)Cc2cc(S(=O)(=O)Nc4cc(C)ccc4C)ccc2-3)c1	-9.5%	-10.2%	7.94µM*	0.0%	9.2%
O=C(N/N=C(\CC(=O)c1cccs1)C(F)(F)F)c1cccnc1	6.5%	-0.8%	-4.2%	3.8%	12.9%
